Inconclusive results are not listed. Calls of active or inactive are those of the source. Unless noted, the call rests on the fitted dose curve; in most records, active means well fitted curve in the direction sought with a large enough effect in the repeat runs; inconclusive means weak or mixed curves; inactive means no such curve, though single readings can be large; an effect the other way counts as inactive or inconclusive.
How the values were obtained:
[1] = qHTS assay for small molecule agonists of the p53 signaling pathway (AID 651631; calls by dose curve; further: on the % scale 0 is the no-effect control and ±100 the full control effect; nearly all actives have a fitted effect of over 15% in size)
Summary of the method: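 HCT-116 cells carrying a stable p53 response element–beta-lactamase reporter were plated, rested 5 h at 37 °C, then exposed to compound in DMSO for 16 h at 37 °C; reporter activity was read as FRET substrate fluorescence after 2 h at room temperature.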

[2] = qHTS assay for small molecules that induce genotoxicity in human embryonic kidney cells expressing luciferase-tagged ATAD5 (AID 651632); further: on the % scale 0 is the no-effect control and ±100 the full control effect; nearly all actives have a fitted effect of over 15% in size
Summary of the method: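 A rise in luciferase signal from ATAD5-tagged HEK293T cells marks genetic stress. Cells were exposed to compounds for 16 hr at 37C, 5% CO2, then luciferase was quantified after a 30 min room-temperature incubation with Amplite.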

[3] = qHTS assay for small molecule agonists of the p53 signaling pathway - cell viability (AID 651633; calls by dose curve; further: series mostly up to about 83 µM; on the % scale 0 is the no-effect control and ±100 the full control effect; nearly all actives have a fitted effect of over 30% in size)
Summary of the method: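 Viability counter-read: CellTiter-Glo luminescence (30 min, room temperature) in the same p53RE-bla plates. These plates had been exposed to compounds for 16 h at 37 C.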

[4] = qHTS assay for small molecules that induce genotoxicity in human embryonic kidney cells expressing luciferase-tagged ATAD5 - cell viability (AID 651634; calls by dose curve; further: on the % scale 0 is the no-effect control and ±100 the full control effect; nearly all actives have a fitted effect of over 25% in size)
Summary of the method: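 Cytotoxicity counter-readout: after 15.5 hr compound treatment at 37C, live-cell protease activity in ATAD5-luciferase HEK293T cells measured by CellTiter-Fluor fluorescence, 30 min development at 37C.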

[5] = qHTS assay for small molecule disruptors of the mitochondrial membrane potential - cell viability (AID 720634; calls by dose curve;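 further: human HepG2 liver cancer cells; series mostly up to about 83 µM; on the % scale 0 is the no-effect control and ±100 the full control effect; nearly all actives have a fitted effect of over 20% in size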)
Summary of the method: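 Cytotoxicity was quantified from ATP content by CellTiter-Glo luminescence in the same wells as the MMP dye read-out. HepG2 (2,000 cells/well) were plated overnight and exposed to compounds for 1 hr at 37 C.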

[6] = qHTS assay for small molecule disruptors of the mitochondrial membrane potential (AID 720635); further: potency means the concentration at half of the fitted maximal effect
Summary of the method: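 Mitochondrial membrane potential tracked with Mito-MPS dye, red aggregates (ex 540/em 590 nm) against green monomers (ex 490/em 535 nm). Compound treatment 1 hr at 37C, dye 30 min in HepG2.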

[7] = qHTS assay to test for compound auto fluorescence at 590 nm (red) in HepG2 cells (AID 720674); further: on the % scale 0 is the no-effect control and ±100 the full control effect
Summary of the method: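 1 hr compound incubation on HepG2 cells, 37 C, 5% CO2; plate read ex 540 nm / em 590 nm; intensities reported as Rose Bengal sodium equivalents.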

[8] = qHTS assay to test for compound auto fluorescence at 535 nm (green) in HepG2 cells (AID 720675); further: on the % scale 0 is the no-effect control and ±100 the full control effect
[9] = qHTS assay to test for compound auto fluorescence at 460 nm (blue) in HEK293 cells (AID 720678); further: on the % scale 0 is the no-effect control and ±100 the full control effect
Summary of the method: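 HEK293 cells (2,000 per well, medium with 10% dialyzed FBS) attached for 4-5 hr at 37C, then received compound and stood overnight at 37C, 5% CO2. Blue fluorescence was read at Ex/Em 405/460 nm and expressed relative to triamterene.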

[10] = qHTS assay to test for compound auto fluorescence at 590 nm (red) in HEK293 cells (AID 720679); further: on the % scale 0 is the no-effect control and ±100 the full control effect
Summary of the method: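 HEK293 cells (2,000/well, medium with 10% dialyzed FBS) attached for 4-5 hr at 37C, received 23 nL compound and were incubated overnight at 37C, 5% CO2. Red fluorescence was then read at 540/590nm Ex/Em, referenced to Rose Bengal sodium.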

[11] = qHTS assay to test for compound auto fluorescence at 460 nm (blue) in HEK293 cell free culture (AID 720681); further: on the % scale 0 is the no-effect control and ±100 the full control effect
Summary of the method: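 Blue fluorescence (Ex 405/Em 460 nm, triamterene-equivalent) was read immediately after pin transfer of compound or DMSO into medium (DMEM, 10% FBS) without cells.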

[12] = qHTS assay to test for compound auto fluorescence at 535 nm (green) in HEK293 cell free culture (AID 720682); further: on the % scale 0 is the no-effect control and ±100 the full control effect
Summary of the method: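 Read-out: 485/535 nm fluorescence intensity, calibrated against fluorescein. Medium only (DMEM + 10% FBS, no cells); test compound or DMSO vehicle added by pintool before plate reading.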

[13] = qHTS assay to test for compound auto fluorescence at 590 nm (red) in HEK293 cell free culture (AID 720683); further: on the % scale 0 is the no-effect control and ±100 the full control effect
Summary of the method: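 Red-channel autofluorescence of compounds in culture medium (DMEM, 10% FBS), no cells, measured at 540/590 nm. Rose Bengal sodium is the reference fluorophore for equivalence.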

[14] = qHTS assay to test for compound auto fluorescence at 590 nm (red) in HepG2 cell free culture (AID 720684); further: on the % scale 0 is the no-effect control and ±100 the full control effect
Summary of the method: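 Cell-free; medium MEM + 10% FBS; compound or DMSO added by pintool; read Ex 540/Em 590 nm; Rose Bengal sodium as red reference fluorophore.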

[15] = qHTS assay to test for compound auto fluorescence at 460 nm (blue) in HepG2 cell free culture (AID 720685); further: on the % scale 0 is the no-effect control and ±100 the full control effect
Summary of the method: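 Cell-free plates of MEM plus 10% FBS received 23 nL compound or DMSO vehicle; blue-channel (405/460 nm) intensity scored against triamterene as reference fluorophore.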

[16] = qHTS assay to test for compound auto fluorescence at 535 nm (green) in HepG2 cell free culture (AID 720686); further: on the % scale 0 is the no-effect control and ±100 the full control effect
[17] = qHTS assay to test for compound auto fluorescence at 460 nm (blue) in HepG2 cells (AID 720687); further: on the % scale 0 is the no-effect control and ±100 the full control effect
Summary of the method: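 Blue-channel autofluorescence (Ex/Em 405/460 nm, triamterene-equivalent) was measured after 1 hr compound exposure at 37 C, 5% CO2. Cells were HepG2, plated overnight at 37 C in MEM plus 10% FBS.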

[18] = qHTS assay to test for compound auto fluorescence at 535 nm (green) in HEK293 cells (AID 720680); further: on the % scale 0 is the no-effect control and ±100 the full control effect
[19] = molecular target: Glucocorticoid receptor (Homo sapiens) (UniProt P04150); experiment: qHTS assay to identify small molecule agonists of the glucocorticoid receptor (GR) signaling pathway (AID 720691; active means well fitted activation curve with a large enough effect in the signal ratio in the repeat runs, not every such curve was filed as active; the % refers to the signal ratio; further: on the % scale 0 is the no-effect control and ±100 the full control effect)
Summary of the method: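 Agonist-mode qHTS in HeLa cells stably expressing a glucocorticoid-response-element beta-lactamase reporter. Fluorescence intensity read with FRET substrate (2 h, room temperature) after 18 h compound treatment at 37 C.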

[20] = molecular target: Glucocorticoid receptor (Homo sapiens) (UniProt P04150); experiment: qHTS assay to identify small molecule antagonists of the glucocorticoid receptor (GR) signaling pathway (AID 720692; active means well fitted inhibition curve with a large enough effect in the signal ratio in the repeat runs, not every such curve was filed as active; the % refers to the signal ratio; further: on the % scale 0 is the no-effect control and ±100 the full control effect)
Summary of the method: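 Inhibition of dexamethasone-driven (5 nM final) beta-lactamase expression was measured in GRE-reporter HeLa cells over 18 h at 37C. Fluorescence was read after 2 h with the B/G FRET substrate at room temperature.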

Sequence of Glucocorticoid receptor (Homo sapiens) (P04150 whole entry, looked up): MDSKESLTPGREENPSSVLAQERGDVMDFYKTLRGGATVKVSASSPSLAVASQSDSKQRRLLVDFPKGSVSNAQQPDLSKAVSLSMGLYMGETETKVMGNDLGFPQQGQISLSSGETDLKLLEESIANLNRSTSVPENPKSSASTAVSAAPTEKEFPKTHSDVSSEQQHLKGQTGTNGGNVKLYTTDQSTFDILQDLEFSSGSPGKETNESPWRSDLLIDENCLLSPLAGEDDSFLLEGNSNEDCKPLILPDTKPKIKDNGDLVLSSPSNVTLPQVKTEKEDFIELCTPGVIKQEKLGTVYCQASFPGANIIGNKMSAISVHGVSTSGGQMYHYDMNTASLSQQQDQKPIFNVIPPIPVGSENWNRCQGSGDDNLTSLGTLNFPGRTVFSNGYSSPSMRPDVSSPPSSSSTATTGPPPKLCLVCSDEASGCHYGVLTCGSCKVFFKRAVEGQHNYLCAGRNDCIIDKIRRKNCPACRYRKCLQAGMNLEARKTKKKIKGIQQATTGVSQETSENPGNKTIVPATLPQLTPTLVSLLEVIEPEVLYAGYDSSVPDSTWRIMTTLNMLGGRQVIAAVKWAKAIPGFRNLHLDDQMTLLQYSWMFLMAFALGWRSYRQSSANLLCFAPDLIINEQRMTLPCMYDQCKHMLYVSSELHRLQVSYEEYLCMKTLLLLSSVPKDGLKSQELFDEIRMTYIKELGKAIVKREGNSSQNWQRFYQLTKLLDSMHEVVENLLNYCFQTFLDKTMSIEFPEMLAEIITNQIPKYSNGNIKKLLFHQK

CC1(C)O[C@@H]2C[C@H]3[C@@H]4CCC5=CC(=O)CC[C@]5(C)[C@@]4(F)[C@@H](O)C[C@]3(C)[C@]2(C(=O)CCl)O1
inactive: Potency [1] | Potency [2] | Potency [3] | Potency [4] | Potency [5] | fluorescence, relative to Rose Bengal [7] -0.0973% [at 18.6 µM] | fluorescence, % of fluorescein control [8] -0.093% [at 18.6 µM] | fluorescence, % of triamterene [9] -0.0183% [at 18.6 µM] | fluorescence, % of fluorescent control [10] -0.0534% [at 18.6 µM] | fluorescence, % of fluorescent control [11] -0.106% [at 18.6 µM] | activity change [12] 0.0954% [at 18.6 µM] | fluorescence, % of fluorescent control [13] -0.0463% [at 18.6 µM] | fluorescence, % of Rose Bengal [14] 0.173% [at 18.6 µM] | fluorescence, % of fluorescent control [15] 0.0173% [at 18.6 µM] | fluorescence, % of fluorescein control [16] 0.0501% [at 18.6 µM] | fluorescence, % of fluorescent control [17] -0.0673% [at 18.6 µM]
active: Potency [6] 8.04 µM

CCCN(CCC)C(=O)C(CCC(=O)O)NC(=O)c1ccccc1 (configuration not stated)
inactive: Potency [1] | Potency [2] | Potency [3] | Potency [4] | Potency [5] | outcome [7] | outcome [8] | outcome [9] | outcome [10] | outcome [18] | outcome [11] | outcome [12] | outcome [13] | outcome [14] | outcome [15] | outcome [16] | outcome [17] | Potency [19]

CCCCNc1cc(C(=O)O)cc(S(N)(=O)=O)c1Oc1ccccc1
inactive: Potency [1] | Potency [2] | Potency [3] | Potency [4] | Potency [5] | fluorescence, relative to Rose Bengal [7] -0.242% [at 18.6 µM] | fluorescence, % of fluorescein control [8] 0.0391% [at 18.6 µM] | fluorescence, % of triamterene [9] 0.191% [at 18.6 µM] | fluorescence, % of fluorescent control [10] -0.225% [at 18.6 µM] | fluorescence, % of fluorescein [18] -0.0725% [at 18.6 µM] | fluorescence, % of fluorescent control [11] -0.0083% [at 18.6 µM] | activity change [12] -0.0379% [at 18.6 µM] | fluorescence, % of fluorescent control [13] -0.0094% [at 18.6 µM] | fluorescence, % of Rose Bengal [14] 0.449% [at 18.6 µM] | fluorescence, % of fluorescein control [16] 0.0191% [at 18.6 µM] | fluorescence, % of fluorescent control [17] -0.0058% [at 18.6 µM]

CCN(CC)CCNC(=O)COc1ccc(Cl)cc1
inactive: Potency [1] | Potency [2] | Potency [3] | Potency [4] | Potency [5] | outcome [7] | outcome [8] | outcome [9] | outcome [10] | outcome [18] | outcome [11] | outcome [12] | outcome [13] | outcome [14] | outcome [15] | outcome [16] | outcome [17] | Potency [19] | Potency [20]

Oc1ccccc1C=NCc1ccccc1
inactive: Potency [1] | Potency [2] | Potency [3] | Potency [4] | Potency [5] | outcome [7] | outcome [8] | outcome [9] | outcome [10] | outcome [11] | outcome [12] | outcome [13] | outcome [14] | outcome [16] | outcome [17] | Potency [19] | Potency [20]
active: Potency [6] 21.1 µM

COc1cc(N)c(Cl)cc1C(=O)NC1CCN(Cc2ccccc2)CC1
inactive: Potency [1] | Potency [2] | Potency [3] | Potency [4] | Potency [5] | fluorescence, relative to Rose Bengal [7] -0.629% [at 18.6 µM] | fluorescence, % of fluorescein control [8] 0.0143% [at 18.6 µM] | fluorescence, % of triamterene [9] 0.111% [at 18.6 µM] | fluorescence, % of fluorescent control [10] -0.139% [at 18.6 µM] | fluorescence, % of fluorescein [18] 0.0161% [at 18.6 µM] | fluorescence, % of fluorescent control [11] -0.0892% [at 18.6 µM] | activity change [12] -0.0003% [at 18.6 µM] | fluorescence, % of fluorescent control [13] 0.0929% [at 18.6 µM] | fluorescence, % of Rose Bengal [14] 0.723% [at 18.6 µM] | fluorescence, % of fluorescent control [15] 2.92% [at 18.6 µM] | fluorescence, % of fluorescein control [16] -0.0056% [at 18.6 µM] | fluorescence, % of fluorescent control [17] 0.034% [at 18.6 µM] | Potency [19] | Potency [20]

From PubChem BioAssay (Tox21)
